The list is not random: actives were taken first. Their share in the collection is about 4.8%.
hgDAF-12 ag: activates the H. glycines DAF-12 receptor ligand-binding domain; actives 1.8% (n = 370,000); activation, % at 6.8 µM; AID 687014; HEK293 GAL4-hgDAF12 UAS-luciferase reporter, agonist luminescence; normalized to butyrate control;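 active = activation above a cutoff set at the mean of all screened compounds plus 3 SD, cut at about 10% in these data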;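 note: 0% = DMSO wells and 100% = sodium butyrate wells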
ssDAF12 agonist: S. stercoralis DAF-12 activation, primary screen | activation, % at 6.8 µM | HEK293 ssDAF-12/GRIP1 lit1-tk-luc reporter, luminescence; % of 3 µM dafachronic acid response | AID 652126 | actives 1% (n = 370,000);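 active = activation above the mean over all tested compounds plus 3 SD, cut at about 0.9% in these data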;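 note: 0% = DMSO-only wells and 100% = 3 µM delta7-dafachronic acid wells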
SMARCA2 act: increases SMARCA2 function in MMTV reporter cells. actives 1% (n = 370,000). MG213 cells, MMTV-luciferase reporter, dexamethasone, overnight. AID 652017. activation, % at 9.1 µM; in the data active = activation above about 7.8%;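 note: 0% = vehicle wells and 100% = reference activator wells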
hcDAF12 agonist: activators of H. contortus DAF-12 nuclear receptor. HEK293 hcDAF-12 lit1-tk-luc reporter, luminescence; 0% DMSO, 100% Δ7-dafachronic acid. activation, % at 6.8 µM. actives 1.4% (n = 370,000);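 active = activation above the mean of all tested compounds plus 3 SD, cut at about 5.5% in these data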;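 note: 100% = response to 3 µM Δ7-dafachronic acid high control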
DAX1 inh-1: blocks DAX1 repression of SF-1 activated StAR promoter. HEK293T StAR-luciferase reporter, SF-1/DAX-1 repression relief. inhibition, % at 6.8 µM. actives 1.1% (n = 370,000). AID 652010;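 active = inhibition above the mean over all tested compounds plus 3 SD, cut at about 3.6% in these data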;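 note: 0% = DAX-1 cells with DMSO and 100% = cells lacking DAX-1 with DMSO; higher inhibition means more luminescence from relief of DAX-1 repression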
DAX1 inh-2: NR0B1 (DAX1) inhibition; AID 504766; P51843; HEK293 Gal4-DAX1 luciferase reporter, luminescence; actives 0.99% (n = 340,000); inhibition, % at 6.75 µM;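 active = inhibition above the mean over all tested compounds plus 3 SD, cut at about 4.2% in these data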;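 note: 0% = DAX1-transfected cells with DMSO and 100% = empty-vector control cells with DMSO; inhibition shows as a rise in luminescence from relieved DAX1 repression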
Target sequence (P51843 207-470 limits assumed): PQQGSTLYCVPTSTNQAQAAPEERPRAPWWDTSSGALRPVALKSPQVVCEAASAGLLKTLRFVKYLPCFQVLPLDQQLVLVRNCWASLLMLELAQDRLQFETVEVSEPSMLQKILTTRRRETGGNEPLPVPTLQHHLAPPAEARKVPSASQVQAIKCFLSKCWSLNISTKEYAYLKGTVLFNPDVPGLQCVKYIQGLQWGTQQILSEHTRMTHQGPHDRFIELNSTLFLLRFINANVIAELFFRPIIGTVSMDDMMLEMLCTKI
SMARCA2 act conf: SMARCA2 activation, confirmation screen | AID 652260 | shares compounds with SMARCA2 act | actives 30% (n = 3,500) | activation, % at 9.1 µM | MG213 cells, MMTV-luciferase with dexamethasone, luminescence, overnight; MG213 cells expressing E1A, Rb sequestered; DMSO wells 0%, reference activator 100%;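 active = activation above its plate's cutoff, the mean activation of tested wells plus 3 SD, cut at about 7.9% in these data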
GAL4-VP16 Luc: activates GAL4-VP16 luciferase, flagging SMARCA2 activator hits; activation, % at 9.1 µM; HEK293 GAL4-VP16 pG5luc reporter, luciferase luminescence; scaled: DMSO wells 0%, SAHA wells 100%; actives 41% (n = 3,500); shares compounds with SMARCA2 act;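 active = activation above the solvent-only control well mean plus 3 SD, averaged across control plates, cut at about 5.2% in these data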
Starred values were filed as active, the others as inactive; . = no result shown.

SMILES	hgDAF-12 ag	ssDAF12 agonist	SMARCA2 act	hcDAF12 agonist	DAX1 inh-1	DAX1 inh-2	SMARCA2 act conf	GAL4-VP16 Luc
NC(=O)CSc1nnc2ccc(-c3ccc(Cl)cc3)nn12	-2	0	2	-1	-1	0	.	.
COC(=O)/C=C1\C(=O)N(c2nc3ccccc3s2)C(=S)N1c1ccc(F)cc1	0	-1	8.6*	-1	-1	0	3	3
COc1ccccc1CNC(=O)c1ccccc1NC(=O)C1=C(C)OCCS1	-3	-1	8.1*	-3	-1	-1	2	1
CCOC(=O)Cc1nc(N2CCN(C(=O)C3CCCO3)CC2)c2c(C)c(C(=O)OCC)sc2n1 (stereo unspecified)	-1	0	11*	-2	0	.	2	1
CN1CCN(C(=S)NC(=O)/C=C/c2ccccc2)CC1	1	-1	8.3*	0	-1	-1	1	1
COc1ccc(-c2cc(C)no2)cc1S(=O)(=O)Nc1ccc(NC(C)=O)cc1	-2	-1	8.7*	-1	0	1	-2	2
O=C(NCCCn1ccnc1)/C(=C\c1cccs1)NC(=O)c1cccs1	2	-1	-3	2	1	2	.	.
Cc1cc(OCC(=O)OCC(=O)NC2CCCC2)ccc1Cl	3	-1	11*	1	2	1	0	2
CC(=O)Nc1cc(C)c(S(C)(=O)=O)c(C)c1	1	-2	8.1*	-2	0	0	-2	2
Cc1cc(NC(=O)/C=C\C(=O)O)c([N+](=O)[O-])cc1C	2	-1	-5	3	0	0	.	.
Cc1ccc(C2c3c(oc4cc(C)c(C)cc4c3=O)C(=O)N2CCCN2CCOCC2)cc1 (stereo unspecified)	1	-2	4	-2	0	0	.	.
CS(=O)(=O)c1nc(-c2ccccc2)cc(C(F)(F)F)n1	-10	-1	-10	-1	-3	-4	.	.
N#Cc1c(N)n(-c2cccc(O)c2)c2nc3ccccc3nc12	-1	-1	-1	-1	0	0	.	.
O=C(NCC(c1ccco1)N1CCCCC1)C(c1ccccc1)c1ccccc1 (stereo unspecified)	-1	-2	-3	-2	-1	0	.	.
O=C(NC1=NCCS1)c1cccc(Br)c1	11*	0	12*	5	2	7.7*	17*	7.0*
Cc1cc(C)nc(N(C#N)C(C)C(=O)N(C)C)n1 (stereo unspecified)	0	-1	-3	-1	0	0	.	.
Cc1cccc(-c2cccc3c4c([nH]c23)[C@@H]2C[C@H](N(C)C(=O)Nc3ccccc3)[C@H]([C@H](C)O)C(=O)N2CC4)c1	0	-1	9.2*	-3	-1	.	-4	-1
CNC(=O)C(=O)NCC1OCCN1S(=O)(=O)c1ccc(C)cc1 (stereo unspecified)	0	-1	-2	-1	0	1	.	.
O=C(NC(Nc1ncccn1)C(=O)c1ccccc1)c1ccccc1 (stereo unspecified)	3	-2	1	-3	-1	0	.	.
CCCc1cc(=O)[nH]c(SCC(=O)Nc2sc3c(c2C(N)=O)CCCC3)n1	1	-1	-2	0	-2	1	.	.
COCc1nnc(NC(=O)c2sc3ccccc3c2Cl)s1	3	-1	9.8*	2	1	-1	17*	7.5*
COc1ccc(/C=N/NC(=O)c2ccncc2)cc1OC	-2	-1	-3	-2	0	0	.	.
COc1c(Cl)ccc(Cl)c1C(=O)NC(=O)Nc1nc(C)cc(C)n1	-1	-2	-3	0	-4	0	.	.
N#Cc1c(NC(=O)CSCC(=O)O)sc2c1CCCC2	-1	-1	-3	-2	0	0	.	.
CC(C)c1ccc(C(=O)NN2C(=O)C3CCCCC3C2=O)cc1 (stereo unspecified)	11*	-1	13*	5	3.8*	2	9.3*	8.5*
SMILES	hgDAF-12 ag	ssDAF12 agonist	SMARCA2 act	hcDAF12 agonist	DAX1 inh-1	DAX1 inh-2	SMARCA2 act conf	GAL4-VP16 Luc
Cc1cccc(N2CCN(C(=O)c3nn(C)c4c3CS(=O)(=O)c3ccccc3-4)CC2)c1C	-3	-1	10*	0	0	0	-2	0
Cc1ccc(-c2[nH]ncc2CNCCc2cnn(-c3ccccc3)c2)cc1C	-2	-1	1	0	-1	0	.	.
CCCCNC(=O)C1CCN(Cc2ccc(OCc3ccccc3)c(OC)c2)CC1	4	-1	9.4*	0	0	1	2	6.2*
C=C(C)CSc1nnc(CCNC(=O)OC(C)(C)C)o1	.	.	.	.	.	-1	.	.
COc1cccc(NC(=O)Cn2c(=O)oc3ccccc32)c1	1	-1	-3	-2	0	0	.	.
Nc1ccc2nc(-c3ccccc3)c(-c3ccccc3)nc2c1	-5	-1	-1	-1	0	2	.	.
COc1ccccc1-n1cc(-c2ccccc2)c2c(=S)nc[nH]c21	-1	-2	8.4*	0	0	0	1	1
Fc1ccc(Oc2nc(-c3ccccn3)nc3ccccc23)cc1	4	-1	9.0*	0	0	.	-5	3
CC(C)c1ccc(NC(=O)CC2Oc3ccccc3NC2=O)cc1 (stereo unspecified)	-1	-1	-4	0	0	1	.	.
CCc1nnc(NS(=O)(=O)c2ccc(N3C(=O)c4ccccc4C3=O)cc2)s1	-1	0	11*	1	0	2	-2	2
CCCNC(=O)c1cc(S(=O)(=O)N2CCCCC2)ccc1N1CCOCC1	4	-1	2	0	0	0	.	.
O=C(NCc1ccco1)c1ccc(-c2cccc(Cl)c2)o1	4	-1	9.6*	1	1	0	13*	5.3*
Clc1cccc(/C=N/Nc2nc(Cl)nc3ccccc23)c1	5	0	11*	6.6*	2	4	11*	11*
Cc1ccc2[nH]c(=O)c3cc(C(=O)N(C)Cc4ccco4)sc3c2c1	0	-1	8.4*	-2	0	0	13*	-1
O=C(COc1ccccc1)NNC(=O)c1cc2ccccc2o1	1	-1	9.6*	0	1	1	1	2
S=c1[nH]nc(Nc2cccc3ccccc23)s1	1	-1	11*	1	0	.	3	1
COC(=O)/C(C#N)=C1/C=Cc2ccccc2N1	10	-1	8.9*	5.9*	1	3	5	8.3*
